Bioassay records deposited in PubChem by National Center for Advancing Translational Sciences (NCATS).
ELG1 DNA repair – qHTS screen for small molecules that inhibit ELG1-dependent DNA repair in human embryonic kidney (HEK293T) cells expressing luciferase-tagged ELG1 | actives 2.3% (n = 330,000) | Potency, µM (top dose mostly 46.1 µM), for the others: top-dose activity change, negative = inhibition, usual class: inhibitors | HEK293T ELG1-luciferase reporter, luminescence, 16 h; DNA damage induced by 5-fluorouridine; further: nearly all actives have a fitted effect of over 55% in size
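Step one: seed 2,000 cells per well. Step two: pin-transfer compound or DMSO alongside 5-fluorouridine. Step three: incubate 16 hr, 37 °C, 5% CO2. Step four: add ONE-Glo, wait 30 min, read luminescence.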
ALOX12 inh – Primary qHTS assay for inhibitors of human arachidonate 12S-lipoxygenase (ALOX12): Round 2. Polyunsaturated fatty acid lipoxygenase ALOX12 (Homo sapiens), P18054. purified 12hLO, xylenol orange hydroperoxide absorbance. Potency, µM (titrated, usually from 108 µM), for inactives: at the top dose activity change, negative = inhibition, most hits filed as inhibitors. actives 1.1% (n = 580,000). AID 1671190, 2021
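Purified human 12hLO (150 nM final) in 25 mM Hepes, 0.01% Triton X-100, pH 7.0 was preincubated 15 min at room temperature with compound. Then 40 uM arachidonic acid was added, 30 min. Hydroperoxide was read by Fe-XO absorbance ratio 573/405 nm.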
TDP1 cell CPT – qHTS for Inhibitors of human tyrosyl-DNA phosphodiesterase 1 (TDP1): qHTS in cells in presence of CPT; chicken DT40 Tdp1-/-;hTDP1 cells + 20 nM CPT, ATP luminescence, 48 h; Potency, µM (top dose mostly 46.2 µM), inactives show top-dose activity change, negative = growth inhibition, actives largely listed as inhibitors; AID 686979, 2013; actives 12% (n = 420,000); further: nearly all actives have a fitted effect of over 55% in size
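Cell growth measured by CellTiter-Glo luminescence after a minimum 48 h, 37 C compound exposure with 20 nM CPT in Tdp1-knockout DT40 cells stably expressing hTDP1, seeded 400/well; qHTS titration format.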
DT40 TDP1 no CPT – qHTS for Inhibitors of human tyrosyl-DNA phosphodiesterase 1 (TDP1): qHTS in cells in absence of CPT | DT40 Tdp1-/- hTDP1 cells, no CPT, ATP luminescence, 48 h | Potency, µM (top dose mostly 46.2 µM), without a hit: at the top dose activity change, negative = growth inhibition, usual class: inhibitors | actives 15% (n = 420,000) | AID 686978, 2013; further: nearly all actives have a fitted effect of over 55% in size
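Compound effects on proliferation are scored in DT40 Tdp1-/-;hTDP1 cells in the absence of CPT. ATP levels (CellTiter-Glo luminescence) are recorded after a ≥48 hr, 37 °C incubation.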
RORgamma inh – qHTS for inhibitors of ROR gamma transcriptional activity; Drosophila S2 Gal4-RORgamma UAS-luciferase reporter, 20 h; Potency, µM (series often up to 53.6 µM), without a hit: at the highest dose activity change, negative = inhibition, most hits filed as inhibitors; actives 5.4% (n = 310,000); further: nearly all actives have a fitted effect of over 60% in size
Target sequence (P51450 whole entry, looked up, the tested form may be a part): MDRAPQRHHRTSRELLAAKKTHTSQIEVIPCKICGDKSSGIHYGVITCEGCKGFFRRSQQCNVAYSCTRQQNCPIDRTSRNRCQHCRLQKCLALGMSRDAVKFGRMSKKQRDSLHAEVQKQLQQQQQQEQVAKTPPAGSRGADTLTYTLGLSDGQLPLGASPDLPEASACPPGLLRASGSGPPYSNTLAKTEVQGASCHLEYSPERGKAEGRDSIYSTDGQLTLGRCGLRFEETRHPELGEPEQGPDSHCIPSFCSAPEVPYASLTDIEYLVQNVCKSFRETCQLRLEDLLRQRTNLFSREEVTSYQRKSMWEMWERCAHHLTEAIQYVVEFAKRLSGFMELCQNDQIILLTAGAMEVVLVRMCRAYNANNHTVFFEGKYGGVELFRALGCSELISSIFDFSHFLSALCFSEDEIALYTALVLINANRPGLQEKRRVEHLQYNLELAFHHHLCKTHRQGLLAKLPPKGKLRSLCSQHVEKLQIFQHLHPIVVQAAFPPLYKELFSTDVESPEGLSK
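Stable Schneider cell line, Gal4 DNA-binding domain fused to ROR gamma, UAS-luciferase. Cmpd 1 hr RT → CuSO4 700 uM final → 20 hr RT → luciferase reagent 10 min → luminescence.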
Gal4-VP16 FLuc – VP16 counterscreen qHTS for inhibitors of ROR gamma transcriptional activity; Drosophila S2 Gal4-VP16 UAS-luciferase, luminescence, 20 h; Potency, µM (highest dose often 53.6 µM), without a hit: top-dose activity, negative = inhibition, most hits filed as inhibitors; actives 3.5% (n = 310,000);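 further: Gal4-VP16 expression switched on by copper sulfate through the metallothionein promoter; nearly all actives have a fitted effect of over 50% in size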
The depositor's hits bear a star; ? = inconclusive; / = not tested or not shown; [ ] = another dose, or the depositor's remark. An excerpt weighted towards active compounds, which were near 15% of everything screened. The call rests on the fitted dose curve; in most records, active means well fitted curve in the direction sought with a large enough effect; inconclusive means small, poorly fitted or top-dose-only effect, or another doubt; inactive means no such curve, though single readings can be large; an effect the other way counts as inactive or inconclusive. On the % scale 0 is the no-effect control and ±100 the full control effect; potency means the concentration at half of the fitted maximal effect.

SMILES	ELG1 DNA repair	ALOX12 inh	TDP1 cell CPT	DT40 TDP1 no CPT	RORgamma inh	Gal4-VP16 FLuc
O=C(Nc1cnc(-c2ccccc2)nc1)c1ccc(C2SCCCS2)cc1	/	-32%	/	/	/	/
COc1ccc(C(C[N+](=O)[O-])c2c(-c3ccccc3)cc3ccccn23)c(OC)c1 (configuration not stated)	?	1.6µM*	2.9µM*	5.2µM*	?	?
Cc1cc(C=O)c(C)n1-c1ccc(N2CCOCC2)cc1	-8%	0%	?	?	12%	-13%
Cc1ccnc(Nc2nc(-c3ccc(O)c(O)c3)cs2)c1	?	0%	2.1µM*	3.3µM*	11µM*	5.6µM*
Cc1ccc(/C=C/C(=O)c2c(C)nc3ccccn23)cc1	?	6%	16µM*	16µM*	14µM*	?
COc1ccc(Br)cc1C(=O)Nc1ccccc1-c1ccccc1	-3%	-22%	?	29µM*	2%	-9%
COc1cc(/C=N\NC(=O)CNC(=O)C(c2ccccc2)c2ccccc2)ccc1O	8%	0%	-2%	-14%	41%	9%
O=C(CCCCl)NC(=S)Nc1ccc(N2CCOCC2)cc1	?	441%	9%	1%	2.2µM*	?
Cc1cc(-n2c(C)cc(C(=O)CSc3ncnc4ccccc34)c2C)no1	-12%	15%	1.8µM*	1.2µM*	?	5µM*
COc1ccc(NC(=S)N(Cc2ccc(Cl)cc2)Cc2ccc(C(=O)O)cc2)cc1Cl	4%	?	-6%	-2%	10%	-2%
CCc1ccc(-n2nc(C)c3c(C(=O)N4CCN(c5cccc(Cl)c5)CC4)cc(C)nc32)cc1	/	-62%	?	21µM*	/	/
Cc1nn(Cc2ccccc2Cl)c(C)c1NC(=O)c1noc2c1CCCCC2	-13%	2%	?	?	39%	13%
CN1CC(=O)N(C2CCNC2)Cc2c(NCc3ccccn3)ncnc21 (configuration not stated)	/	43%	/	/	/	/
Cc1cccc(NC(=S)N2CCN(c3ccc(F)cc3)CC2)c1	2%	-8%	-17%	?	8.9µM*	?
Cc1ccc(C(=O)NCC(=O)N2CCN(c3ccccn3)CC2)cc1	/	19%	/	/	/	/
COc1cccc(NC(=O)Cc2csc(COc3cccc(C)c3)n2)c1	/	-30%	?	?	/	/
COc1ccc(-c2cn3nc(N4CCCC(C(=O)NCc5ccccc5OC)C4)sc3n2)cc1 (configuration not stated)	/	-21%	18µM*	?	/	/
CC(C)N(Cc1ccccc1)C(=O)COc1ccccc1	0%	4%	?	?	9%	-1%
COc1ccc(C(=O)NCC(=O)OCc2ccc(F)cc2Cl)cc1OC	-1%	-23%	-1%	?	38%	0%
COCCNc1nc(-c2ccccc2Cl)nc2ccccc12	/	?	?	?	39%	-14%
Cc1csc2nc(CNS(=O)(=O)c3ccc4c(c3)OCCO4)cn12	-10%	16%	?	?	10%	2%
CN1C/C(=C/c2ccsc2)C(=O)/C(=C/c2ccsc2)C1	?	-18%	10µM*	13µM*	-97%	?
CCCC(=NCCc1c(C)[nH]c2ccccc12)C1=C(O)CC(c2ccccc2)CC1=O (configuration not stated)	?	?	0.58µM*	1.3µM*	33%	-14%
COc1ccc(C2C3=C(Nc4ncnn42)c2ccccc2CC3)cc1OC (configuration not stated)	?	/	/	/	-21%	1%
O=C(CSc1ccccn1)c1ccc(C2CC2(Cl)Cl)cc1 (configuration not stated)	/	8%	/	/	/	/
SMILES	ELG1 DNA repair	ALOX12 inh	TDP1 cell CPT	DT40 TDP1 no CPT	RORgamma inh	Gal4-VP16 FLuc
Cc1cc(C)cc(NC(=O)C(c2ccccc2)N2CCN(C(=O)C3CC3)CC2)c1 (configuration not stated)	/	-22%	/	/	/	/
COc1ccccc1NC(=O)c1nnn(Cc2ccccc2)c1NC(C)=O	-2%	-7%	-16%	-13%	31%	-4%
COc1ccc(CCNC(=O)CCNC(=O)c2ccc(Br)cc2)cc1OC	1%	-6%	-17%	-5%	37%	-3%
O=C(N[C@H]1[C@H](O)[C@H](O)C[C@@H]1c1cccnc1)c1ccccc1	/	19%[176 µM]	/	/	/	/
O=C(CSc1nc2cc(Cl)ccc2c(=O)n1Cc1ccco1)Nc1ccc(S(=O)(=O)N2CCOCC2)cc1	?	-16%	-24%	-20%	6%	-3%
Cc1nn(-c2ccc(F)cc2F)c2c1C(C(=O)c1ccc(C(C)C)cc1)CC(=O)N2 (configuration not stated)	/	-19%	/	/	/	/
CC(O)CNS(=O)(=O)c1ccc(Oc2ccc(S(=O)(=O)NCC(C)O)cc2)cc1 (configuration not stated)	/	-15%	/	/	/	/
CCc1ccc(NC(=O)CC2C(=O)N(c3ccc(F)cc3)C(=O)N2Cc2ccc(F)cc2)cc1 (configuration not stated)	/	-27%	13µM*	?	/	/
CCn1c2ccccc2c2cc(/C=N/NC(=O)c3ccc(O)cc3)ccc21	?	-2%	23µM*	26µM*	-2%	-19%
CCc1ccc(-c2csc(NC(=O)C3=COCCO3)n2)cc1	?	9%	12µM*	?	/	/
CC(C)CCC(=O)N1CCN(Cc2ccco2)CC1	/	1%	/	/	/	/
O=C(O)c1ccc(NC(=O)c2ccc(Br)o2)cc1	/	0%	/	/	/	/
CC(=O)c1cccc(NC(=O)CSc2nc(N3CCCCC3)nc(N3CCCCC3)n2)c1	?	-7%	-1%	26µM*	-4%	-4%
O=C(Nc1cccc(NC(=O)c2cccc(Cl)c2)c1)c1cccnc1	-11%	-8%	?	?	14%	-13%
Cc1ccc(NC(=O)CN(c2ccc(Cl)cc2)S(=O)(=O)c2cc([N+](=O)[O-])ccc2Cl)cc1	-23%	?	?	23µM*	45%	6%
C[C@@H]1CC[C@]2(C(=O)O)CC[C@]3(C)C(=CCC4[C@@]5(C)C[C@@H](O)[C@H](O)[C@@](C)(CO)C5CC[C@]43C)C2[C@H]1C (some centres not stated)	/	/	/	/	-35%	18µM*
Cc1ccccc1-c1cc(C(=O)NCc2ccc(OC(F)(F)F)cc2)nn1CC1CC(c2cccc([N+](=O)[O-])c2)=NO1 (configuration not stated)	?	-3%	16µM*	18µM*	/	/
Cc1nn(C)c(C)c1NC(=O)CCCSc1nc(-c2ccco2)cc(C(F)(F)F)n1	26µM*	26%	?	?	?	-6%
